{
  "source": "the supplement of paper PMC3334620",
  "note": "Whole data set: some 33,000 sequences, median “E-score (-0.5 to 0.5)” near -0.012, cut for the highest 2% near 0.27. The entries come from a sample that favours the highest values as a whole.",
  "data": [
    {"target": "T1, Vhr1 (UniProt P40522)", "T1 sequence": "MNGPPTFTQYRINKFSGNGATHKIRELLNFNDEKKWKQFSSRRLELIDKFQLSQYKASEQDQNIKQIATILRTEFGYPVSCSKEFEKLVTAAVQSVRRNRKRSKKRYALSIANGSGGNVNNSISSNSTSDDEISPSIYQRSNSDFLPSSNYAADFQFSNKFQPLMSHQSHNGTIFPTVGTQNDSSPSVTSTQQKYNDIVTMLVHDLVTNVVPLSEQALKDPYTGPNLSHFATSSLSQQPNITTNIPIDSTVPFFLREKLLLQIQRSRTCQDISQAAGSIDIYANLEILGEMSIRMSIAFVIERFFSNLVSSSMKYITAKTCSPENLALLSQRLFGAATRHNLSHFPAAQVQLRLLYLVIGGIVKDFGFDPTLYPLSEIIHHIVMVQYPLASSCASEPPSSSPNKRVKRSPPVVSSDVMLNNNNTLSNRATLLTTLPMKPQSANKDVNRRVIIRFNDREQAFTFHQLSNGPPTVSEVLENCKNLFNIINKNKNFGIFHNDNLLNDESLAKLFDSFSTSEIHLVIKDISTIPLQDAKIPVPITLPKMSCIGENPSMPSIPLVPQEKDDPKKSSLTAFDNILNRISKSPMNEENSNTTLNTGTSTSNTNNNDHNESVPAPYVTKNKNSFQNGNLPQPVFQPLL", "assay": "PBM E-score (8-mer binding enrichment) (E-score (-0.5 to 0.5)); higher = stronger / more preferred TF binding", "details": "protein concentration: 200 nM; construct: GST-full length", "how_it_was_run": "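Bound GST-tagged yeast transcription factors, applied at about 100-200 nM to double-stranded universal all-10-mer Agilent arrays, were detected with fluorescent anti-GST. Scans were normalised with masliner. A modified Wilcoxon-Mann-Whitney statistic, the E-score, was assigned to each ungapped eight-base word pooled with its reverse complement by the Universal PBM Analysis Suite.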", "values": [
      {"sequence": "TAGCGCAA", "PBM E-score": -0.0984},
      {"sequence": "CGCGGGGA", "PBM E-score": 0.292},
      {"sequence": "CGGGGTGA", "PBM E-score": 0.275},
      {"sequence": "ATACTCAT", "PBM E-score": 0.277},
      {"sequence": "CCCTTAAC", "PBM E-score": -0.168},
      {"sequence": "AATACCTC", "PBM E-score": 0.0406},
      {"sequence": "CACCCACC", "PBM E-score": 0.317},
      {"sequence": "ATATACTA", "PBM E-score": 0.257},
      {"sequence": "ACACTTCG", "PBM E-score": 0.0579},
      {"sequence": "CCTGAGCC", "PBM E-score": 0.115},
      {"sequence": "AAAGGTCA", "PBM E-score": -0.173},
      {"sequence": "AATCACAA", "PBM E-score": 0.187},
      {"sequence": "CCAGTGGA", "PBM E-score": -0.118},
      {"sequence": "ACTGACCC", "PBM E-score": 0.0589},
      {"sequence": "AATCCATT", "PBM E-score": 0.113},
      {"sequence": "CGTGATCC", "PBM E-score": -0.0765},
      {"sequence": "CGAGTCGC", "PBM E-score": 0.34},
      {"sequence": "TGCTCAAA", "PBM E-score": -0.193},
      {"sequence": "AATGCGCG", "PBM E-score": 0.193},
      {"sequence": "ATGACCCC", "PBM E-score": 0.211},
      {"sequence": "CACACACC", "PBM E-score": 0.235},
      {"sequence": "ATACATAA", "PBM E-score": 0.135},
      {"sequence": "GAGTCTGC", "PBM E-score": -0.0315},
      {"sequence": "AAGACCGG", "PBM E-score": -0.166},
      {"sequence": "GTGAATAA", "PBM E-score": 0.16},
      {"sequence": "CCATATCG", "PBM E-score": 0.245},
      {"sequence": "CGCGGTCC", "PBM E-score": -0.137},
      {"sequence": "AAAGCGTA", "PBM E-score": -0.183},
      {"sequence": "CAACCTTC", "PBM E-score": -0.171},
      {"sequence": "AGGAGTTG", "PBM E-score": -0.00747},
      {"sequence": "AGATATAT", "PBM E-score": 0.131},
      {"sequence": "TCTTCACA", "PBM E-score": 0.0437},
      {"sequence": "CAAGACGA", "PBM E-score": -0.109},
      {"sequence": "AGGGTCAG", "PBM E-score": -0.161},
      {"sequence": "CTAGCAAA", "PBM E-score": 0.00326},
      {"sequence": "AGTTTTTC", "PBM E-score": -0.152},
      {"sequence": "AAGTCACT", "PBM E-score": 0.209},
      {"sequence": "CAACCCGG", "PBM E-score": -0.116},
      {"sequence": "ACTCGCTC", "PBM E-score": 0.282},
      {"sequence": "AAGAGGGT", "PBM E-score": -0.255},
      {"sequence": "GCTCACAC", "PBM E-score": 0.148},
      {"sequence": "GGCGTTAC", "PBM E-score": -0.119},
      {"sequence": "ATAGGAGA", "PBM E-score": -0.00333},
      {"sequence": "ATCCATCC", "PBM E-score": 0.156},
      {"sequence": "TAGAGTGA", "PBM E-score": -0.0169},
      {"sequence": "CGAAAGCA", "PBM E-score": -0.046},
      {"sequence": "GCATGCGA", "PBM E-score": 0.159},
      {"sequence": "ACTATGTG", "PBM E-score": 0.292},
      {"sequence": "ACTCCGAT", "PBM E-score": 0.1},
      {"sequence": "AGTCATAA", "PBM E-score": 0.344},
      {"sequence": "CTAAAACA", "PBM E-score": -0.0504},
      {"sequence": "ACGCTTAC", "PBM E-score": -0.205},
      {"sequence": "CCTCGGCC", "PBM E-score": 0.00422},
      {"sequence": "GACTAAGA", "PBM E-score": 0.0912},
      {"sequence": "ACCATGAA", "PBM E-score": 0.276},
      {"sequence": "CATCACCC", "PBM E-score": 0.103},
      {"sequence": "ACATTCAT", "PBM E-score": 0.0173},
      {"sequence": "ACCCTAAT", "PBM E-score": -0.0655},
      {"sequence": "ATCACACA", "PBM E-score": 0.282},
      {"sequence": "GCAATGGA", "PBM E-score": -0.128},
      {"sequence": "CTATGGCA", "PBM E-score": -0.132},
      {"sequence": "ATCACAGC", "PBM E-score": 0.182},
      {"sequence": "CATGGCTA", "PBM E-score": 0.224},
      {"sequence": "GATAATCA", "PBM E-score": 0.301},
      {"sequence": "CCCGTGAA", "PBM E-score": -0.0611},
      {"sequence": "GGATCAAC", "PBM E-score": -0.0769},
      {"sequence": "CGAGATTA", "PBM E-score": 0.0687},
      {"sequence": "ACATCATC", "PBM E-score": 0.166},
      {"sequence": "GTCAGTCA", "PBM E-score": 0.267},
      {"sequence": "CCTGACGA", "PBM E-score": 0.0859},
      {"sequence": "CATGACTA", "PBM E-score": 0.458},
      {"sequence": "GAAGAATC", "PBM E-score": -0.1},
      {"sequence": "CCCGCCGA", "PBM E-score": 0.00185},
      {"sequence": "GAGTCAAC", "PBM E-score": 0.403},
      {"sequence": "ACCATGAT", "PBM E-score": 0.219},
      {"sequence": "ACCGACTG", "PBM E-score": 0.177},
      {"sequence": "CCCATTCG", "PBM E-score": 0.00579},
      {"sequence": "CCGGACTA", "PBM E-score": 0.108},
      {"sequence": "AGTCGACG", "PBM E-score": 0.278},
      {"sequence": "CATGGTAA", "PBM E-score": -0.0174},
      {"sequence": "AGGACTGC", "PBM E-score": -0.19},
      {"sequence": "ACCATGTA", "PBM E-score": 0.261},
      {"sequence": "AATCACCG", "PBM E-score": 0.266},
      {"sequence": "TCTAGAAA", "PBM E-score": -0.272},
      {"sequence": "CCTTGCGA", "PBM E-score": -0.0209},
      {"sequence": "CTGATTAA", "PBM E-score": 0.191}
    ]}
  ]
}
